A number with no mark means an inactive call.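 The calls were made as follows: active = MAPPIT score above the 99th percentile of random reference set scores in the same batch; inactive = at or below it.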
Key:
Assay in all cases: MAPPIT interaction score (arbitrary units); higher = stronger binary interaction signal, active = hit call of the paper
[1] = molecular target: Coprox; details: MAPPIT configuration: N-N; pair source set: RRS
[2] = molecular target: Cpr62Ba; details: pair source set: RRS
[3] = molecular target: Cp190; details: MAPPIT configuration: N-N; pair source set: Lit-BM-16
[4] = molecular target: mod(mdg4); details: pair source set: Lit-BM-16
[5] = molecular target: Cnb; details: pair source set: Lit-BM-16
[6] = molecular target: Cpr47Eg; details: MAPPIT configuration: N-N; pair source set: Lit-BM-16
[7] = molecular target: RpS13; details: pair source set: Lit-BM-16
[8] = molecular target: Sas-6; details: pair source set: Lit-BM-16
[9] = molecular target: cnn; details: pair source set: Lit-BM-16
[10] = molecular target: CkIIalpha-i3; details: MAPPIT configuration: N-C; pair source set: screen_3
[11] = molecular target: Cpr56F; details: MAPPIT configuration: N-N; pair source set: Finley_Y2H
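Also: HEK293T cells with Epo stimulation, STAT-responsive firefly luciferase reporter, fold induction versus unstimulated cells divided by the larger fold induction of two negative controls lacking either bait or prey.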

B1: Ilp6 (protein)
chain: MVLKVPTSKVLLVLATLFAVAAMISSWMPQVAASPLAPTEYEQRRMMCSTGLSDVIQKICVSGTVALGDVFPNSFGKRRKRDLQNVTDLCCKSGGCTYRELLQYCKG
In the case of B1, the MAPPIT interaction score [1] is reported as -0.378.

B2: Rad60 (protein)
chain: MSDDDCDIFSAARKRIPEIALPKNPYNLGNDSFSKEVDYDFIEDLPKKSTKTGKRKNPAATRKNPPKSQDDASPPKQAEHKAVEPEEDMRTERSLSPVSLLILEMEKKNGQQSDVEKHAKENDVGPVARRTRSSLNRSEMAPPPVSPTVEVPTQTKPKKRGQKKRTSLTTTTSNSASMEVSLPSIVGQNNEHISRRWTLAEVAARSKVVDSIDLVSAVAPRVEGFVNLDSEDEGEKEAPPVVEEENIFDNDNPTIEVALSWLGEIQIYKLRQHQKFKHLFKELASRNGIDENDITVDMYYNFVGPEDTPHSIGLKSFHTLTGHPTKSHNNNNVAAKIDYNPEALCRKPKKFQVKVQADKWKHPLVIPMKKTDNFKIIFIKCAEELNCDPRTIKLFFDGDLLDPNDTPNNQDMEGNEVIDLKIKA
B2 was tested, and the MAPPIT interaction score ([2]; MAPPIT configuration: N-C) was -0.181 and the MAPPIT interaction score ([2]; MAPPIT configuration: N-N) was 1.45.

B3: su(Hw) (protein)
chain: MSASKEGKEKKGKLLGVENISPPKDKRPATRMKLLNDVGAGEDSEASTTTTTSRTPSNKQEKRGSVAGSRIKILNEEILGTPKTEKRGATKSTAPAASTVKILNEKKTPSATVTAVETTKIKTSPSKRKKMEHYVLQAVKSENTKADTTVTVVTEEDDTIDFILADDEEVVPGRIENNNGQEIVVTEDDEDLGEDGDEDGEDSSGKGNSSQTKIKEIVEHVCGKCYKTFRRVQSLKKHLEFCRYDSGYHLRKADMLKNLEKIEKDAVVMEKKDICFCCSESYDTFHLGHINCPDCPKSFKTQTSYERHIFITHSEFSDFPCSICNANLRSEALLALHEEQHKSRGKPYACKICGKDFTRSYHLKRHQKYSSCSSNETDTMSCKVCDRVFYRLDNLRSHLKQHLGTQVVKKPEYMCHTCKNCFYSLSTLNIHIRTHTGEKPFDCDLCDKKFSALVALKKHRRYHTGEKPYSCTVCNQAFAVKEVLNRHMKRHTGERPHKCDECGKSFIQATQLRTHSKTHIRPFPCEQCDEKFKTEKQLERHVKTHSRTKRPVFSCAECKRNFRTPALLKEHMDEGKHSPKQQRSSMRSAVKIMERTDCAICDKNFDSSDTLRRHIRTVHECDPDDIFGVEPHPSKRAKKDIESEEVVPVALNTSAGSLISSQTDGNGVVVREFLVDEGDGAAQTITLENETYTILPLDGAIEGEQLTDEAGVKPEAKKEEAQVSPVVKKEQRKSLAASLAAAIADNLEESCSEDDFSGEILTEEDIKLKENVGKLIDMLVDPPILKKYGWPNAPEETVLCKVIENCGHDLTKGGENYAELDYGSRMREYCKLLFTVVIHNDSIKSLLNNFPIDDVIEYVLGDEDQDEGGLDKDNESHSGDEEAVSVTGETKTNEIREKPEKKEVSAKSEKKEIVGKAVDKDNSEEVVRENKKKPVGEQEKA
Work on B3 yielded an MAPPIT interaction score [3] of 0.105, an MAPPIT interaction score ([4]; MAPPIT configuration: N-C) of 2.52 and an MAPPIT interaction score ([4]; MAPPIT configuration: N-N) of 0.317.

B4: RpS13 (protein)
chain: MGRMHAPGKGISQSALPYRRTVPSWLKLNADDVKEQIKKLGKKGLTPSKIGIILRDSHGVAQVRFVNGNKILRIMKSVGLKPDIPEDLYHMIKKAVAIRKHLERNRKDKDGKFRLILVESRIHRLARYYKTKSVLPPNWKYESSTASALVA
For B4, the MAPPIT interaction score ([5]; MAPPIT configuration: N-N) was 0.219.

B5: Cnb (protein)
chain: MGNETSLPMDMCSNFDADEIRRLGKRFRKLDLDNSGALSIDEFMSLPELQQNPLVQRVIDIFDADGNGEVDFKEFIQGVSQFSVRGDKLSKLRFAFRIYDMDNDGYISNGELFQVLKMMVGNNLKDTQLQQIVDKTICFADKDEDGKISFDEFCSVVGNTDIHKKMVVDV
With B5 the MAPPIT interaction score [6] was 0.368, the MAPPIT interaction score ([7]; MAPPIT configuration: N-C) was 0.361 and the MAPPIT interaction score ([7]; MAPPIT configuration: N-N) was -0.0673. The MAPPIT interaction score ([8]; MAPPIT configuration: N-C) was 0.335, the MAPPIT interaction score ([8]; MAPPIT configuration: N-N) was -0.212 and the MAPPIT interaction score ([9]; MAPPIT configuration: N-C) was -0.173. It also gave an MAPPIT interaction score ([9]; MAPPIT configuration: N-N) of 0.273.

B6: Timp (protein)
chain: MDLRKHLGLLTLLLVAVFAFYGRPADACSCMPSHPQTHFAQADYVVQLRVLRKSDTIEPGRTTYKVHIKRTYKATSEARRMLRDGRLSTPQDDAMCGINLDLGKVYIVAGRMPTLNICSYYKEYTRMTITERHGFSGGYAKATNCTVTPCFGERCFKGRNYADTCKWSPFGKCETNYSACMPHKVQTVNGVISRCRWRRTQLYRKCMSNP
Work on B6 yielded an MAPPIT interaction score [10] of 0.0292.

B7: Cpr47Eg (protein)
chain: MKFFIAFACLLAVALANEDANVLRAEQQVNVDGFAYAVELDNSVNVQQKGDLNGEEWVVKGSQSWTSPENVPVSIQYIADANGYQVVSANPPLPTPPPIPEAIQRSLEYIAAHPPSQ
B7 gave an MAPPIT interaction score ([5]; MAPPIT configuration: N-C) of 1.11 and an MAPPIT interaction score ([5]; MAPPIT configuration: N-N) of -0.0471.

B8: Uro (protein)
chain: MFATPLRQPAAANHQTPKNSAGMDEHGKPYQYEITDHGYGKDAVKVLHVSRNGPVHAIQEFEVGTHLKLYSKKDYYQGNNSDIVATDSQKNTVYLLAKKHGIESPEKFALLLARHFINKYSHVEEAHVHVEAYPWQRVCQEETRTNVNGKCENGVQGNCDFSSIDNRSLHNHAFIFTPTALHYCDVVIRRTDPKQTVITGIKGLRVLKTTQSSFVNFVNDEFRSLPDQYDRIFSTVVDCSWEYSDTENLDFLRAWQTVKNIIIRNFAGDPQVGVSSPSVQHTLYLSERQVLDVLPQVSVISMTMPNKHYFNFDTKPFQKIAPGDNNEVFIPVDKPHGTIYAQLARKNINSHL
With B8 the MAPPIT interaction score [11] was -0.112.
